Records with an inconclusive call do not appear. Calls of active or inactive are those of the source. Rule for the calls, unless noted: active = hit-call score of the fitted dose curve at least 0.9, where 1 is the maximum; inactive = score below 0.9.
How the values were obtained:
[1] = ATG_PPRE_CIS: Attagene CIS-FACTORIAL HepG2 Assay for human Peroxisome Proliferator-activated Response Element (PPRE) (AID 2282958); conditions: HepG2 PPRE cis-element reporter, Attagene transcription factor profiling; actives raise or lower the signal
Method in brief: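 Transcript-level reporter induction in transfected HepG2 cells after 24 h chemical exposure, quantified by fluorescence from RT-PCR products separated by capillary electrophoresis.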

[2] = ATG_RORE_CIS: Attagene CIS-FACTORIAL HepG2 Assay for human RAR-related Orphan Receptor Element (RORE) (AID 2282959); conditions: HepG2 Attagene cis-factorial RORE reporter, mRNA; actives raise or lower the signal
Method in brief: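 Multiplexed reporter assay measuring mRNA induction from a cis promoter element in transiently transfected HepG2 cells after 24 h treatment. Detection via RT-PCR and capillary electrophoresis fluorescence; DMSO serves as baseline.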

[3] = ATG_Sox_CIS: Attagene CIS-FACTORIAL HepG2 Assay for human SRY-box transcription factor (SOX) (AID 2282960); conditions: HepG2 Attagene cis-factorial SOX reporter, mRNA; actives raise or lower the signal
Method in brief: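 Cells were transfected with reporter constructs under cis-regulatory promoters, then exposed to chemicals for 24 h. Reporter transcripts were quantified by fluorescence after RT-PCR and capillary electrophoresis; activity was fitted in both directions against DMSO.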

[4] = ATG_SREBP_CIS: Attagene CIS-FACTORIAL HepG2 Assay for human Sterol Regulatory Element Binding (SREBP) (AID 2282962); conditions: HepG2 Attagene cis-factorial SREBP reporter, mRNA; actives raise or lower the signal
Method in brief: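 Readout: fluorescent reporter-transcript peaks resolved by capillary electrophoresis after RT-PCR. Cells were human HepG2 carrying transfected cis-promoter reporter constructs, dosed for 24 h. Gain or loss of signal was fitted against DMSO controls.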

[5] = target: Signal transducer and activator of transcription 3 (Homo sapiens) (UniProt P40763); assay: ATG_STAT3_CIS: Attagene CIS-FACTORIAL HepG2 Assay for human Signal Transducer and Activator of Transcription 3 (STAT3) (AID 2282963); conditions: HepG2, Attagene cis-factorial STAT3 reporter transcription; actives raise or lower the signal
Sequence of Signal transducer and activator of transcription 3 (Homo sapiens) (P40763 whole entry, looked up): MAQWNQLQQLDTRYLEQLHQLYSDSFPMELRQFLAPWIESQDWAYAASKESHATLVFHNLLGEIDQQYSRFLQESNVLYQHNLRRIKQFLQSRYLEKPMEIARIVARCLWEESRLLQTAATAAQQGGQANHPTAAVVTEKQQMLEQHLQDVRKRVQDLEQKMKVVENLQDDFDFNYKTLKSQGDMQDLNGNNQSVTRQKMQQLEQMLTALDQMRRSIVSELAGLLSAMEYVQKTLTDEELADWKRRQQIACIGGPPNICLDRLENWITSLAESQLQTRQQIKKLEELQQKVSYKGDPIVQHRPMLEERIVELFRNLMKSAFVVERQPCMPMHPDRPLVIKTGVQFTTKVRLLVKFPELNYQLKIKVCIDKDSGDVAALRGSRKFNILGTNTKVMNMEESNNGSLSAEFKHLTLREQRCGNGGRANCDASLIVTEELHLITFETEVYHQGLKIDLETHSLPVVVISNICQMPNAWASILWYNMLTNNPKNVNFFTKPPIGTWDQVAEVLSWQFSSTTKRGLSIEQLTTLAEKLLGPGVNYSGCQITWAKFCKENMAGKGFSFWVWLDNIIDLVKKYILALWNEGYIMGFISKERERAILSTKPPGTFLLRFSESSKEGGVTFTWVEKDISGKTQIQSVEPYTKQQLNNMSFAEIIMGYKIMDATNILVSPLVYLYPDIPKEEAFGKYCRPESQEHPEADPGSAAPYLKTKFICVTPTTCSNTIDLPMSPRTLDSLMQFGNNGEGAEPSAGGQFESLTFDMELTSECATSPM
Method in brief: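 Readout is reporter transcript quantified by RT-PCR and capillary electrophoresis, with 6-FAM primer extension and HpaI digestion. Total RNA is taken 24 h after dosing transiently transfected HepG2 carrying cis-regulated reporter units. Bidirectional fit against DMSO.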

[6] = ATG_TA_CIS: Attagene CIS-FACTORIAL HepG2 Assay for human TA Basal Promoter (AID 2282964); conditions: HepG2 Attagene CIS-factorial TA basal promoter reporter; actives raise or lower the signal
Method in brief: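 HepG2 cells transiently transfected with multiple reporter units under cis promoter elements, reporting endogenous transcription factor activity; this endpoint tracks the TA basal promoter as background control. Reporter mRNA after 24 h dosing measured by RT-PCR/capillary electrophoresis; bidirectional fits versus DMSO.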

[7] = ATG_TCF_b_cat_CIS: Attagene CIS-FACTORIAL HepG2 Assay for human T-Cell-Factor with beta-catenin (TCF/b-cat) (AID 2282965); conditions: HepG2 TCF/beta-catenin cis-reporter transcription, actives raise or lower the signal
Method in brief: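 Endogenous TCF/LEF activity read as reporter transcript level via RT-PCR and capillary electrophoresis fluorescence in transfected HepG2, 24 h exposure; gain or loss of signal fitted against DMSO controls.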

[8] = ATG_TAL_CIS: Attagene CIS-FACTORIAL HepG2 Assay for human TAL Basal Promoter (AID 2282966); conditions: HepG2 Attagene cis-factorial TAL promoter reporter; actives raise or lower the signal;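 note: background control endpoint measuring basal TAL promoter reporter mRNA not a specific factor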
Method in brief: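 Background-control endpoint: basal TAL promoter reporter transcripts in transiently transfected HepG2, measured 24 h after dosing. Read-out by RT-PCR with fluorescent primer extension and capillary electrophoresis; gain or loss of signal fitted relative to DMSO.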

[9] = ATG_TGFb_CIS: Attagene CIS-FACTORIAL HepG2 Assay for human Transforming Growth Factor (TGF) (AID 2282967); conditions: HepG2 Attagene CIS TGFb reporter, mRNA transcription; actives raise or lower the signal
Method in brief: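 HepG2 cells transiently transfected with cis-promoter-driven multiple reporter units measure endogenous TF activity; reporter mRNA quantified at 24 h by RT-PCR, FAM labeling, HpaI digestion and capillary electrophoresis. Bidirectional fit vs DMSO.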

[10] = ATG_VDRE_CIS: Attagene CIS-FACTORIAL HepG2 Assay for human Vitamin D Receptor Element (VDRE) (AID 2282968); conditions: HepG2 VDRE cis-reporter transcription, actives raise or lower the signal
Method in brief: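 Readout is VDRE-driven reporter mRNA reflecting endogenous factor activity in human HepG2 cells, sampled 24 h post-dose. Quantification used labelled RT-PCR products separated by capillary electrophoresis; bidirectional analysis relative to DMSO.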

[11] = target: Estrogen receptor (Homo sapiens) (UniProt P03372); assay: ATG_ERa_TRANS: Attagene TRANS-FACTORIAL HepG2 Assay for human Estrogen Receptor alpha (ERa) (AID 2282970; active = hit-call score of the fitted dose curve at least 0.9, where 1 is the maximum); conditions: HepG2 Attagene TRANS ERa GAL4 reporter, mRNA
Sequence of Estrogen receptor (Homo sapiens) (P03372 whole entry, looked up, the tested form may be a part): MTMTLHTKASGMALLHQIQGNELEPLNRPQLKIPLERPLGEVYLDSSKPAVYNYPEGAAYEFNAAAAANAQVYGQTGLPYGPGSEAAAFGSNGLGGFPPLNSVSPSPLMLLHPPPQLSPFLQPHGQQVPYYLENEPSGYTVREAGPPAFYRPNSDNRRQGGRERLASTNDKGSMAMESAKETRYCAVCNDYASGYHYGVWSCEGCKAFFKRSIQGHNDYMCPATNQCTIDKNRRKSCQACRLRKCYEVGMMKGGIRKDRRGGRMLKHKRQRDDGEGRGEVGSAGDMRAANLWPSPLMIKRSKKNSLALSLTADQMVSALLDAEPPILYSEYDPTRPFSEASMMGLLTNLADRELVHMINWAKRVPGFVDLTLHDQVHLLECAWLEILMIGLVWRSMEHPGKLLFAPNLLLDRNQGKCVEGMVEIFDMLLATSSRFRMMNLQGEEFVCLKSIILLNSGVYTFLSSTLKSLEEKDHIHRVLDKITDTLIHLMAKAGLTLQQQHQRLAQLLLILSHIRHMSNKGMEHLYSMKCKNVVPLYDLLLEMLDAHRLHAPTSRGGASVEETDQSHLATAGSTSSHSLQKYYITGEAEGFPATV
Method in brief: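 Reporter transcripts were measured 24 h after dosing by RT-PCR with fluorescent primer extension and capillary electrophoresis. The system is transiently transfected HepG2 expressing exogenous NR-Gal4 chimeras driving GAL4-UAS reporters; DMSO is the baseline.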

[12] = target: X-box-binding protein 1 (Homo sapiens) (UniProt P17861); assay: ATG_Xbp1_CIS: Attagene CIS-FACTORIAL HepG2 Assay for human X-box Binding Protein 1 (XBP1) (AID 2282972); conditions: HepG2 XBP1 cis-element reporter, Attagene multiplex; actives raise or lower the signal
Sequence of X-box-binding protein 1 (Homo sapiens) (P17861 whole entry, looked up, the tested form may be a part): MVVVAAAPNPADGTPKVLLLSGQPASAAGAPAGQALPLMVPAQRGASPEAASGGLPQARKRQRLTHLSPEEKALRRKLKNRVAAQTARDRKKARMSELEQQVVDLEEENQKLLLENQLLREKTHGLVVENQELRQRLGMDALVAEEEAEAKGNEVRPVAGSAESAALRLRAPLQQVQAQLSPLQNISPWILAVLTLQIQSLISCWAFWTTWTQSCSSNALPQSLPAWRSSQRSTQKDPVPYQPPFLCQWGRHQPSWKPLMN
Method in brief: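 Read-out: fluorescent reporter mRNA fragments resolved by capillary electrophoresis after RT-PCR. Human HepG2 liver cells carried transfected cis-promoter reporter units and were exposed to chemicals for 24 hours. Gain or loss of signal fitted relative to DMSO baseline.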

[13] = ATG_M_19_TRANS: Attagene TRANS-FACTORIAL HepG2 Assay for M19 Transcription Factor (Internal Marker) (AID 2282974; active = hit-call score of the fitted dose curve at least 0.9, where 1 is the maximum); conditions: HepG2 Attagene TRANS-FACTORIAL M19 internal marker reporter
Method in brief: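 After transfection of HepG2 with GAL4-UAS-driven reporter constructs, cells are dosed for 24 h. Total RNA is reverse-transcribed, reporter sequences PCR-amplified and labelled, then HpaI-digested and sized by capillary electrophoresis.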

[14] = ATG_PXRE_CIS: Attagene CIS-FACTORIAL HepG2 Assay for human Pregnane X Receptor Element (PXRE) (AID 2282957); conditions: HepG2 Attagene CIS-FACTORIAL PXRE reporter, mRNA; actives raise or lower the signal
Method in brief: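 Reporter transcripts under endogenous PXR-responsive cis-regulation quantified from total RNA of transfected HepG2 cells 24 h post-dosing, via RT-PCR with fluorescent primer extension and capillary electrophoresis. Gain or loss of signal fitted against DMSO baseline.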

[15] = target: Transcription factor Sp1 (Homo sapiens) (UniProt P08047); assay: ATG_Sp1_CIS: Attagene CIS-FACTORIAL HepG2 Assay for human Specificity Protein 1 (Sp1) (AID 2282961); conditions: HepG2 Sp1 cis-reporter transcription, actives raise or lower the signal
Sequence of Transcription factor Sp1 (Homo sapiens) (P08047 whole entry, looked up): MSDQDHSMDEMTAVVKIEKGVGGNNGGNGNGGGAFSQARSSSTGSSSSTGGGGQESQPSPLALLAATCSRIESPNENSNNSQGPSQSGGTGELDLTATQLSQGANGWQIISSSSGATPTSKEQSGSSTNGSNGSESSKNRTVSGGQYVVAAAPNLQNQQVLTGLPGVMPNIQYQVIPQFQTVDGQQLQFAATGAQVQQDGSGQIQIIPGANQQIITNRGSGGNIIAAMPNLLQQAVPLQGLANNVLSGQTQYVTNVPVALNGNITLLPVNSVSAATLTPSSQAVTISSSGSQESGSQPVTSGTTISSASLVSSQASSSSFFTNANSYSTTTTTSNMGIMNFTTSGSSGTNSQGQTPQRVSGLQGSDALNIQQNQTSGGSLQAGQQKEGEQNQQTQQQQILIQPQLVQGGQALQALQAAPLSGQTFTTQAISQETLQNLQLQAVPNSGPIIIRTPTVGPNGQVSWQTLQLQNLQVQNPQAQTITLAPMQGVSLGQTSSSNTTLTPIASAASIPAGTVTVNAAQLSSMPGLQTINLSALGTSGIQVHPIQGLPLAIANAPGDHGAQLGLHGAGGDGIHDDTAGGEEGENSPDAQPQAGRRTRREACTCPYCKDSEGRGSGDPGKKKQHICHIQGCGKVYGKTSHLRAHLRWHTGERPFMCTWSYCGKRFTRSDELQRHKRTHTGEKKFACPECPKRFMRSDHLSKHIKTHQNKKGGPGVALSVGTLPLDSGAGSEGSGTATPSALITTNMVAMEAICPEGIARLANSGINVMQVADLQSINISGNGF
Method in brief: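 Measures mRNA induction of an Sp1-linked reporter in HepG2 cells 24 h post-dosing. Multiplexed reporters read by RT-PCR and capillary electrophoresis; DMSO serves as negative control and baseline.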

[16] = target: Nuclear receptor subfamily 1 group I member 3 (Homo sapiens) (UniProt Q14994); assay: ATG_CAR_TRANS: Attagene TRANS-FACTORIAL HepG2 Assay for human Constitutive Androstane Receptor (CAR) (AID 2282969; active = hit-call score of the fitted dose curve at least 0.9, where 1 is the maximum;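 note: activators raise reporter mRNA above DMSO so AC50 marks induction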); conditions: HepG2 Attagene TRANS-FACTORIAL CAR reporter
Sequence of Nuclear receptor subfamily 1 group I member 3 (Homo sapiens) (Q14994 whole entry, looked up, the tested form may be a part): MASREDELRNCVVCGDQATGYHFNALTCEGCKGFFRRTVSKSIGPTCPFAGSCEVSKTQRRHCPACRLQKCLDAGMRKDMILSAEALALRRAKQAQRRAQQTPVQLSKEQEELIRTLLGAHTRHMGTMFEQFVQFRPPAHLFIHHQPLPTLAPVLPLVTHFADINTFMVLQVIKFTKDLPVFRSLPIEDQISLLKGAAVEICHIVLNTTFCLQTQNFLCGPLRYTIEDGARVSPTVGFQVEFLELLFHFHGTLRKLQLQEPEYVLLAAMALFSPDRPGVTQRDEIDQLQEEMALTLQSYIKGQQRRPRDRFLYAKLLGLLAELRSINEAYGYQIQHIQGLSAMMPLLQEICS
Method in brief: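 Signal is reporter mRNA induction relative to DMSO, measured 24 h after dosing by RT-PCR with fluorescent primer extension and capillary electrophoresis. Human HepG2 liver cells carried transiently transfected chimeric NR-Gal4/GAL4-UAS reporter constructs.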

[17] = ATG_GAL4_TRANS: Attagene TRANS-FACTORIAL HepG2 Assay for GAL4 (Internal Marker) (AID 2282976; active = hit-call score of the fitted dose curve at least 0.9, where 1 is the maximum); conditions: HepG2 Attagene TRANS GAL4 internal marker reporter
Method in brief: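 In transfected human HepG2 liver cells dosed 24 h, GAL4 reporter mRNA serves as a baseline marker. Detection by RT-PCR with fluorescent capillary electrophoresis, activity fitted upward relative to DMSO.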

[18] = target: Estrogen-related receptor gamma (Homo sapiens) (UniProt P62508); assay: ATG_ERRg_TRANS: Attagene TRANS-FACTORIAL HepG2 Assay for human Estrogen-Related Receptor gamma (ERRg) (AID 2282977; active = hit-call score of the fitted dose curve at least 0.9, where 1 is the maximum;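 note: hits increase reporter signal over DMSO so potencies reflect activators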); conditions: HepG2 Attagene TRANS reporter, ERRg transactivation
Sequence of Estrogen-related receptor gamma (Homo sapiens) (P62508 whole entry, looked up, the tested form may be a part): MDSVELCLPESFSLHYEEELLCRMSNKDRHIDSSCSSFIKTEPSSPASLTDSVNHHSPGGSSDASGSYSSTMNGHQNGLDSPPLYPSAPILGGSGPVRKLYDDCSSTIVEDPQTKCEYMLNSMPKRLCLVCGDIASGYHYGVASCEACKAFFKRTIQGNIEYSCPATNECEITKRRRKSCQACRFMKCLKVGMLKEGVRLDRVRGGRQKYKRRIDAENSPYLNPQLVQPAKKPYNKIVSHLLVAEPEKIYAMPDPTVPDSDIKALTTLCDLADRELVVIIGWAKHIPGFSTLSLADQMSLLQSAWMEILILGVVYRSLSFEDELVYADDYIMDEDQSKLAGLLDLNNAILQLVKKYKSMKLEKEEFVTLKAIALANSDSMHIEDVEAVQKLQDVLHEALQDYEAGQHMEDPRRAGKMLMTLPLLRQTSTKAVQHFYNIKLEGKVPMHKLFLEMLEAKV
Method in brief: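 Exogenous NR-Gal4 chimera activity measured as reporter transcript induction after 24 h in transiently transfected HepG2 cells. RNA reverse-transcribed, PCR-amplified, 6-FAM-labelled and resolved by capillary electrophoresis; increase over DMSO baseline.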

[19] = target: Steroid hormone receptor ERR1 (Homo sapiens) (UniProt P11474); assay: ATG_ERRa_TRANS: Attagene TRANS-FACTORIAL HepG2 Assay for human Estrogen-Related Receptor alpha (ERRa) (AID 2282971; active = hit-call score of the fitted dose curve at least 0.9, where 1 is the maximum); conditions: HepG2 Attagene TRANS reporter, ERRa transactivation
Sequence of Steroid hormone receptor ERR1 (Homo sapiens) (P11474 whole entry, looked up, the tested form may be a part): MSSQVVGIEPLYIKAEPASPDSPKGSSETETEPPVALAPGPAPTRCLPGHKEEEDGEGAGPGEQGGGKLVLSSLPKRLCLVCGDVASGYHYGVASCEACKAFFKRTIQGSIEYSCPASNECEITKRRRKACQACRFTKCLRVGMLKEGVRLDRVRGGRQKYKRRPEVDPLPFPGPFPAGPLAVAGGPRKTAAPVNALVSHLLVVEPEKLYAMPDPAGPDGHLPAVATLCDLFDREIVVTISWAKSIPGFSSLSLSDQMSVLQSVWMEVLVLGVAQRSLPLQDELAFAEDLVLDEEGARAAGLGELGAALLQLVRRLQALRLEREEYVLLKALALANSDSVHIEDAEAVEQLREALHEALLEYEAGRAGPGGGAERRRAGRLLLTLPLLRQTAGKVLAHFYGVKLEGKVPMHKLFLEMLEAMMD
Method in brief: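 Reporter transcripts from ERRa-Gal4 chimera activity measured in transiently transfected human HepG2 cells 24 hours after dosing, using RT-PCR with 6-FAM primer extension, HpaI digestion and capillary electrophoresis; DMSO is baseline.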

Measured: AC50

COC(=O)C1=C(C)NC(C)=C(C(=O)OCCN(C)Cc2ccccc2)C1c1cccc([N+](=O)[O-])c1 (configuration not stated)
inactive: [1] | [2] | [3] | [4] | [5] | [6] | [7] | [8] | [11] | [12] | [13]
active: [9] 131 µM | [10] 0.227 µM

CC(C)=CCCC(C)=CCCC(C)=CCO
inactive: [1] | [2] | [3] | [15] | [5] | [6] | [7] | [8] | [9] | [10] | [16] | [13]
active: [14] 4.26 µM

CC(C)(CO)[N+](=O)[O-]
inactive: [14] | [2] | [3] | [4] | [6] | [7] | [8] | [9] | [16] | [12] | [13] | [17]

CCCCNC(=O)NS(=O)(=O)c1ccc(C)cc1
inactive: [14] | [1] | [2] | [3] | [15] | [4] | [5] | [6] | [7] | [8] | [9] | [10] | [13] | [18]

OC1C(O)C(O)C(O)C(O)C1O (configuration not stated)
inactive: [14] | [1] | [2] | [3] | [4] | [5] | [6] | [7] | [8] | [9] | [10] | [12] | [13] | [17]

COc1ccc(Cl)cc1C
inactive: [14] | [2] | [3] | [15] | [4] | [5] | [6] | [7] | [8] | [9] | [10] | [19] | [12] | [13] | [17] | [18]

CC(C)(C)c1cc(CCC(=O)NN)cc(C(C)(C)C)c1O
active: [14] 10.2 µM
inactive: [1] | [2] | [3] | [15] | [4] | [6] | [7] | [8] | [9] | [10] | [19] | [12] | [13] | [17]

CCCC(=O)OCCC(C)CCC=C(C)C (configuration not stated)
inactive: [1] | [2] | [3] | [15] | [4] | [5] | [6] | [7] | [8] | [9] | [10] | [16] | [19] | [12] | [13] | [17] | [18]

CCCCCCCCCCCCSC
inactive: [1] | [2] | [15] | [4] | [5] | [6] | [7] | [8] | [9] | [16] | [12]
active: [14] 27.3 µM

O=c1[nH]c(=O)n([C@H]2CCCO2)cc1F
inactive: [14] | [1] | [3] | [15] | [5] | [6] | [7] | [8] | [9] | [12]

COC(C)CCO (configuration not stated)
inactive: [2] | [3] | [15] | [4] | [5] | [6] | [8] | [9] | [16] | [12]
active: [14] 26.6 µM | [7] 187 µM | [10] 65.3 µM

O=c1[nH]nnc2ccccc12
inactive: [1] | [2] | [3] | [15] | [4] | [5] | [6] | [7] | [8] | [10] | [13]

O=C(O)c1ccc([N+](=O)[O-])cc1
inactive: [14] | [2] | [3] | [15] | [5] | [6] | [7] | [8] | [9] | [10] | [17]

CC(CCO)CCCC(C)(C)O (configuration not stated)
inactive: [1] | [2] | [15] | [4] | [5] | [6] | [7] | [8] | [9] | [10] | [16] | [12] | [13] | [17]

CCCCCOC(=O)CCC
inactive: [1] | [2] | [3] | [4] | [5] | [7] | [8] | [9] | [16] | [19] | [12] | [13] | [17] | [18]

CCCCOCCOCCOCCOCCO
inactive: [1] | [2] | [3] | [4] | [5] | [6] | [7] | [8] | [10] | [17]
active: [14] 27.5 µM

C=CC(=O)OCC(O)COc1ccccc1 (configuration not stated)
active: [3] 26.3 µM | [12] 24.3 µM
inactive: [14] | [1] | [2] | [15] | [4] | [6] | [7] | [8] | [9] | [16]

— PubChem BioAssay (EPA / NIEHS)
